The list is not random: actives were taken first. Their share in the collection is about 2%.
aSyn yeast inh: alpha-synuclein toxicity inhibition in yeast. AID 652106. 370,000 compounds, 0.14% hits. Potency, µM (top dose mostly 46.1 µM), for the others: top-dose growth rescue (activation), usual class: activators. Yeast expressing alpha-synuclein, growth rescue, BacTiter-Glo, 24 h; further: potency means the concentration at half of the fitted maximal effect; % of control where 0% means no effect; nearly all actives have a fitted effect of over 65% in size
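Readout is rescue of growth in alpha-synuclein-expressing yeast, so inhibitors of toxicity appear as activators. Growth after 24 hr at 30 deg C in galactose medium is quantified by luminescence.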
Abeta yeast res: A-beta toxicity reversal in yeast; AID 1347071; 410,000 compounds, 0.063% hits; Potency, µM (highest dose often 46.1 µM), most hits filed as activators; yeast expressing A-beta42, growth rescue, OD600, 48 h; response scale: 0% DMSO, 100% iron-clioquinol control; further: potency means the concentration at half of the fitted maximal effect; nearly all actives have a fitted effect of over 55% in size
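Yeast growth medium received pinned compounds, then yeast cells expressing toxic A-beta were added; plates incubated at 30 C for 48 hr. Growth read as absorbance at 600 nm, normalized to DMSO and equimolar FeCl3 plus clioquinol controls.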
LDHA block: blocks human lactate dehydrogenase A | P00338 | purified LDHA, NADH/diaphorase-resazurin fluorescence; stronger effect = lower value | activity change, % (values are at about 110 or 230 µM) | 480,000 compounds, 0.15% hits | AID 1347041; in the data active means activity change below about -30%; inconclusive means mostly about -25% to -30%;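 further: plate controls were DMSO wells for no effect and wells without enzyme for full effect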
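Human LDH5 at 2 nM final in Tris HCl pH 7.4 with 0.06 mM NADH and 0.2 mM pyruvate, reacted 5 minutes at room temperature. Remaining NADH coupled via diaphorase/resazurin; resorufin fluorescence read at 0 and 20 minutes, normalized to enzyme-free and DMSO wells.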
FUS suppressor: rescues growth of FUS-expressing yeast | S. cerevisiae FUS-expressing, growth rescue, OD600, 24 h | Potency, µM (series often up to 76.6 µM), most hits filed as activators | 390,000 compounds, 0.24% hits;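 further: potency means the concentration at half of the fitted maximal effect; plate controls were DMSO vehicle for no effect and reference control for full effect; nearly all actives have a fitted effect of over 55% in size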
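FUS-expressing yeast, raffinose-pregrown, induced in 2% galactose minimal medium at OD 0.005; compounds in a dilution series, 24hr at 30C. Growth restoration read as absorbance at 600 nm. CP55940 positive control, DMSO negative.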
IDH1 R132H inh: human IDH1 R132H inhibition; O75874; IDH1-R132H enzyme, NADPH consumption, diaphorase/resazurin fluorescence; Potency, µM (series often up to 76.6 µM), for inactives: at the highest dose activity change, negative = inhibition, hits mostly inhibitors; 390,000 compounds, 0.093% hits; AID 602179; further: potency means the concentration at half of the fitted maximal effect; on the % scale 0 is the no-effect control and ±100 the full control effect; nearly all actives have a fitted effect of over 65% in size
Target sequence (O75874 whole entry R132H, stated change not applied): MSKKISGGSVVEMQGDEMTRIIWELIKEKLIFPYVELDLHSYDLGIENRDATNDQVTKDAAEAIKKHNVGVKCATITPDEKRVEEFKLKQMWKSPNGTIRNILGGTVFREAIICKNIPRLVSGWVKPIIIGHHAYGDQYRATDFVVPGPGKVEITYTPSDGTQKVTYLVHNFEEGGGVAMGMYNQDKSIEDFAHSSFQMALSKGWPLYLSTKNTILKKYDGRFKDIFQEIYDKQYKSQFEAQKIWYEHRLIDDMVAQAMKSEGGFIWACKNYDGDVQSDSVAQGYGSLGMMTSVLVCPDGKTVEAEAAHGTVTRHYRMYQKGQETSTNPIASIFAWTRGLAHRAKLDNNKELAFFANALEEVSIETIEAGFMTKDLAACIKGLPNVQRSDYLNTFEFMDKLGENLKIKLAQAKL
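IDH1-R132H (0.5 ug/mL) preincubated 30 min with compound, then NADPH (0.016 mM) and alpha-KG (2 mM) added; 80 min at RT, pH 7.5. Remaining NADPH coupled via diaphorase/resazurin to fluorescence (540/590 nm); concentration-response curves normalized to no-enzyme control.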
TDP43 rescue: inhibitors of TDP-43 toxicity in yeast. TDP-43 expressing yeast growth rescue, BacTiter-Glo, 24 h. Potency, µM (top dose mostly 46.1 µM), inactives show top-dose growth rescue (activation), hits mostly activators. 410,000 compounds, 1.8% hits. AID 652104; further: potency means the concentration at half of the fitted maximal effect; % of control where 0% means no effect; nearly all actives have a fitted effect of over 50% in size
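Yeast cells expressing TDP-43 under galactose induction are exposed to compounds for 24 hr at 30 deg C. BacTiter-Glo luminescence measures growth, so protective compounds score as activators.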
Numbers without * were called inactive; i = inactive; ? = inconclusive; . = no result given; [ ] = dose if it differs, or a comment. Unless noted, the call rests on the fitted dose curve; in most records, active means well fitted curve in the direction sought with a large enough effect; inconclusive means small, poorly fitted or top-dose-only effect, or another doubt; inactive means no such curve, though single readings can be large; an effect the other way counts as inactive or inconclusive.

SMILES | aSyn yeast inh | Abeta yeast res | LDHA block | FUS suppressor | IDH1 R132H inh | TDP43 rescue
COc1ccc(/C=C/c2nc(C#N)c(N3CCN(C(C)=O)CC3)o2)cc1 | . | . | -5 | . | . | .
CCC[C@H]1NC(=O)[C@H](C)N(C)C(=O)C(C)(C)C(=O)C(C)NC(=O)[C@H](Cc2ccc(OC)cc2)N(C)C(=O)[C@H](C(C)C)N(C)C(=O)CNC(=O)[C@H](CC(C)C)N(C)C(=O)CNC(=O)[C@H]([C@@H](C)CC)OC(=O)[C@H]1C (some centres not stated) | 11% | i | 4 | ? | -7% | 35µM*
S=C(NCCCc1ccccc1)Nc1ccccc1 | 7% | 20µM* | -1 | i | 7% | 29%
Cn1cc(/C=C2/CC(=O)N(c3ccc(C(=O)O)cc3)C2=O)c2ccccc21 | . | . | 15 | . | . | .
Cc1ccc(S(=O)(=O)NC2c3cccc4cccc(c34)C2Sc2ncccn2)cc1 (configuration not stated) | 2% | i | -7 | . | 1% | 16µM*
Cc1cc(SCC(=O)Nc2ccc(F)c(F)c2F)nc2ccccc12 | . | . | -34* | . | . | .
CCOC(=O)C(C(=O)OCC)C(c1ccccc1)N1CCN(c2ccccc2)CC1 (configuration not stated) | 11% | i | 3 | i | 5% | 13µM*
O=Cc1cccc(OCc2cccc3ccccc23)c1 | -1% | i | -5 | i | -4% | 14µM*
O=C(c1ccc2nc[nH]c2c1)N1CCN(c2cccc(C(F)(F)F)c2)CC1 | 0% | i | -5 | i | 0% | 9%
CC(=O)C1=C(O)C(=O)NC1c1ccccc1F (configuration not stated) | . | . | -4 | . | . | .
O=C(O/N=C\c1ccc(N2CCOCC2)c([N+](=O)[O-])c1)c1ccccc1Cl | 12% | i | -4 | . | 6% | 14µM*
COc1ccccc1CC1(C)C(=O)Nc2c(Cl)cccc21 (configuration not stated) | ? | i | -7 | i | . | ?
COc1ccc(CC2C(=O)Nc3ccc(Br)cc32)c(OC)c1 (configuration not stated) | . | . | 3 | . | . | .
C[C@H](NS(=O)(=O)OCC(Cl)(Cl)Cl)C1CC1c1ccccc1 (some centres not stated) | -4% | i | -3 | i | 5%[38.3 µM] | 22µM*
Cc1cc(NCCCCCCCNc2cc(C)nc3cc([N+](=O)[O-])ccc23)c2ccc([N+](=O)[O-])cc2n1 | 1% | i | 7 | . | 3% | 14µM*
COc1cc(OC)c(Nc2c3c(nc4nc(-c5cccs5)nn24)CCCC3)cc1Cl | . | i | 6 | i | 32µM* | ?
COc1ccccc1CNC(=O)C(C)n1c(=O)cc(C(F)(F)F)c2c(C)nn(C)c21 (configuration not stated) | . | i | 4 | i | 2% | 0%
N=C(N)c1cc(N)cc(C(=N)N)c1 | . | . | -2 | . | . | .
Nc1c2c(nc3sc4c(c13)CCCC4)-c1ccccc1CC2 | -7% | i | -4 | i | 3% | 2.5µM*
CCOc1ccc(C(=O)N2CCS(=O)CC2)cc1OC | . | . | -1 | . | . | .
Cc1cc(C)cc(C(=O)Oc2cc(C)[nH]c(=O)c2[N+](=O)[O-])c1 | 4% | . | 2 | i | -2% | ?
Cc1nc2ccc(NC(=O)Cc3ccc(Br)cc3)cc2s1 | -16% | i | -6 | i | 5% | -17%
Cc1cc(C(F)F)nn1Cc1nc2c3c4c(sc3ncn2n1)CC(C(C)(C)C)CC4 (configuration not stated) | . | . | 1 | . | . | .
CCN(CC)CCCNc1oc(/C=C/c2cccs2)nc1C#N | . | . | -4 | . | . | .
CC(C)NC(=O)NC(=O)CSc1nc2ccccc2c(=O)n1C1CC1 | . | . | -2 | . | . | .
SMILES | aSyn yeast inh | Abeta yeast res | LDHA block | FUS suppressor | IDH1 R132H inh | TDP43 rescue
Cc1ccc(C(C)NC(=O)C2CCCC2)c(C)c1 (configuration not stated) | 1% | i | 1 | i | -7% | 10%
O=C(Nc1ccc(Br)cc1)c1ccc2ncsc2c1 | -6% | i | -3 | i | 1% | 3.2µM*
COc1ccc2c(c1)c1nnc(SC(C)C)nc1n2C | 7.9µM* | . | -6 | . | . | .
Cc1ccccc1C(=O)Nc1cccc(C(=O)OCc2cc(=O)n3ccsc3n2)c1 | . | i | -9 | i | 7% | 3%
COc1ccc2c(c1)CC/C(=C/c1ccncc1)C2=O | -2% | i | -2 | i | 8% | 1%
O=C(CCl)Nc1ccccc1Sc1ccc(Cl)cc1 | . | i | 0 | i | 25% | 11µM*
FC(F)(F)c1ccc(/C=N/Nc2cc(C(F)(F)F)ccc2Cl)cc1 | . | . | 15 | . | . | .
CO[C@H]1CC[C@@]2(C)[C@@H](CC[C@@H]3[C@@H]2CC[C@@]2(C)[C@H]3C[C@H](C(=O)O)O[C@]23CCCO3)C1 | 22% | i | -3 | i | -11% | 16µM*
Cc1ccc(Cl)cc1-n1ncc2c(=O)n(CC(=O)Nc3ccc(F)cc3Cl)cnc21 | . | . | 1 | . | . | .
COc1ccccc1-c1nnc(SCc2csc(Nc3ccc(C)cc3)n2)o1 | . | . | 10 | . | . | .
CCCCCOC(=O)c1c(N)n(CCOC)c2nc3ccccc3nc12 | 3% | i | 10 | i | 4% | 18µM*
Cn1cccc1CNC(=O)Nc1ccc(Cl)cc1 | -13% | i | -3 | ? | 5% | -6%
N/C(=N\OC(=O)CCCOc1ccccc1)c1ccncc1 | 9% | i | -5 | i | 10% | -3%
COc1cccc(NC(=O)c2cnn(-c3ccccc3)c2C)c1 | 3% | i | -4 | i | 14% | 20µM*
Cc1ccccc1Nc1cc(C(=O)NCCc2ccc(Cl)cc2)c2ccccc2n1 | . | i | -9 | i | -2% | 18µM*
CCCCCCCCOC(=O)Nc1ccc(C)cc1 | . | . | 9 | . | . | .
COc1cc(CN2C(=O)C(CCc3ccccc3)ON=C2c2cnccn2)cc(OC)c1 (configuration not stated) | 1% | i | -4 | i | . | 35µM*
Cc1ccc(N2CN(CCc3ccccc3)CNC2=S)cc1 | 0% | 11µM* | -2 | i | 1% | 19%
Cc1ccc(C(=O)/C=C/Nc2ccc(N(C)C)cc2)cc1C | . | . | 24 | . | . | .
CCC(=O)Nc1c(-c2cc(=O)oc3ccc(Cl)cc23)oc2ccccc12 | . | . | 5 | . | . | .
Cc1cccc2sc(NNC(=O)c3ccc(S(=O)(=O)N4CCCC(C)C4)cc3)nc12 (configuration not stated) | 11% | i | 1 | ? | -10% | 5.6µM*
COc1ccc(OC)c(NC(=O)C2C3CCC(C3=C(C)C)C2C(=O)O)c1 (configuration not stated) | 3% | i | 10 | i | 3% | 16µM*
CCOC(=O)Cc1csc(NC(=O)COc2ccc3c(c2)CCC3)n1 | -24% | ? | -3 | i | 3% | 16µM*
Cc1ccc(N2CCN(C(=O)c3ccc4c(Cl)c5c(nc4c3)CCCC5)CC2)c(C)c1 | . | i | -6 | i | -7% | 22%
Cc1ccc(OCc2nc(C#N)c(NCc3ccc4c(c3)OCO4)o2)cc1 | 7% | i | 4 | i | 2% | 11µM*
Cc1sc(NC(=O)c2ccco2)c(C(c2cccnc2)N2CCN(CCO)CC2)c1C (configuration not stated) | -7% | i | -8 | i | 5% | 23%
CCCCC[C@H](O)/C=C/C1C(=O)C=C[C@H]1C/C=C\CCCC(=O)OC (some centres not stated) | 13% | i | 1 | i | ? | 28µM*

Source: PubChem BioAssay (National Center for Advancing Translational Sciences (NCATS))
